Bioassay records deposited in PubChem by several laboratories.
tim23-1 inh: inhibits growth of tim23-1 mutant yeast; AID 463212; S. cerevisiae tim23-1 growth, BacTiter-Glo luminescence, 24 h; inhibition, % at 20 µM; 1.3% of 330,000 active;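 active = growth inhibition of the mutant yeast at or above 50%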;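 also: temperature-sensitive mutant grown at 25 °C; plate controls were DMSO-treated mutant yeast for no effect and medium wells lacking yeast for full effect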
tim10-1 inh: inhibits growth of tim10-1 mutant yeast | S. cerevisiae tim10-1 ts strain growth, BacTiter-Glo, 24 h | inhibition, % at 20 µM | 2.2% of 330,000 active | AID 463190;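 active = inhibition of at least 40%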;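 also: mutant grown at 25 °C; 0% = DMSO wells with yeast and 100% = wells holding no yeast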
TIM10 inh: growth inhibitors of TIM10 yeast strain. S. cerevisiae TIM10 strain growth, BacTiter-Glo luminescence, 24 h. inhibition, % at 10 µM. 1.4% of 330,000 active. AID 463195;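 active = inhibition of 40% or more at the single tested concentration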;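 also: wild-type TIM10 isogenic control strain grown at permissive 25 °C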
CR mimetic SO: caloric restriction mimetics inhibiting age-related superoxide in yeast; S. cerevisiae aged cells, superoxide DHE fluorescence; hits give low values; superoxide response (% of plate mean), % at 10 µM; 0.18% of 330,000 active; AID 2690;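 active = superoxide response under a set limit, about three screen SD below normal, cut at about 65% in these data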;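 also: yeast aged for seven days with compound at 30 °C before DHE staining; 100% = average MFI of all compound-treated wells on the plate with controls excluded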
NLRP3 yeast inh: blocks the NALP3 inflammasome reconstituted in yeast | Yeast reconstituted NLRP3/ASC/caspase-1, beta-gal luminescence, 24 h | inhibition, % at 10 µM | 0.39% of 330,000 active | AID 2825;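 active = inhibition of 50% or more; inactive = inhibition below 50%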;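 also: plate controls were induced DMSO wells for no effect and uninduced yeast grown without galactose for full effect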
tim10-1 conf: confirmation of tim10-1 mutant yeast growth inhibitors; shares compounds with tim10-1 inh; S. cerevisiae tim10-1 ts strain growth, BacTiter-Glo, 24 h; inhibition, % at 20 µM; 56% of 7,400 active; AID 463213;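 active = inhibition of yeast growth at or above a set limit in either of two repeat tests at 20 µM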;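 also: tim10-1 mutant grown at permissive 25 °C to find synthetic lethal compounds; 0% = DMSO yeast wells and 100% = medium wells without yeast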
Starred values were filed as active, the others as inactive; nt = not tested or not shown. Rows were chosen to be rich in hits. Some 3.8% of all compounds tested hit in one or more screens of this group.

SMILES	tim23-1 inh	tim10-1 inh	TIM10 inh	CR mimetic SO	NLRP3 yeast inh	tim10-1 conf
COC(=O)c1ccc(CN2CCCCC2)cc1	2	3	-9	108	-2	nt
O=C(COC(=O)C(O)c1ccccc1)NC12CC3CC(CC(C3)C1)C2 (configuration not stated)	16	13	6	101	14	nt
Nc1nc(N)c(N=Nc2ccc(Cl)cc2)c(=O)[nH]1	2	7	4	109	8	nt
O=C(CCCNC(=O)/C(=C/c1ccc(F)cc1)NC(=O)c1ccccc1)OCc1ccccc1	3	25	19	99	1	nt
COC(=O)Nc1nn(-c2ccc(Cl)cc2)c(=O)c(C#N)c1C	17	9	-1	105	-2	nt
COc1cccc(C(=O)Nc2ccc(-n3nncc3C(C)(C)C)cc2)c1	31	34	22	100	14	nt
CCc1cc2ccc(OC)cc2nc1SCC(=O)NNC(=O)c1ccco1	49	43*	26	103	12	24
CCOC(=O)CSc1nc(=O)n2ccccc2n1	9	6	5	91	23	nt
COc1cccc(OCc2cc(C(=O)N3CCC(c4ccncc4)CC3)no2)c1	32	34	13	77	16	nt
Cc1ccc2c(c1)c1c(n2CC(O)Cn2nc(C)c(Br)c2C)CCCC1 (configuration not stated)	23	43*	7	114	-4	11
CC12CCC(C(=O)NC(c3ccccc3)c3ccccc3)(OC1=O)C2(C)C (configuration not stated)	39	42*	21	78	-1	29
COc1ccc(C2CC(=O)c3cnc(NC(=O)c4cc(OC)cc(OC)c4)nc3C2)cc1 (configuration not stated)	22	3	6	136	0	nt
CN(C)S(=O)(=O)Oc1ccsc1C(=O)Nc1ccc(Cl)c(Cl)c1	26	44*	28	101	26	36*
Cc1c(Cl)cccc1NC(=S)N1CCc2ccccc2C1	30	51*	38	75	-7	25
COc1ccc(CCNc2cc(C)nc3c(-c4ccccc4)c(C)nn23)cc1OC	25	43*	18	91	18	20
Cc1ccccc1NC(=S)N1CCN(c2ccccc2C)CC1	31	19	-5	93	7	nt
O=C(NCc1cccs1)c1cc(S(=O)(=O)N2CCOCC2)ccc1N1CCCC1	2	9	6	101	4	nt
CCC(=O)N1CCN(c2ccc(Cl)cc2NC(=O)c2ccc([N+](=O)[O-])o2)CC1	31	40*	27	101	23	27
Cc1[nH]n(-c2ccc(Cl)c(Cl)c2)c(=O)c1CCO	31	43*	20	102	2	19
COc1cc(/C=N/N2C(=O)c3ccccc3NC2(C)c2cccc([N+](=O)[O-])c2)cc(Br)c1O (configuration not stated)	30	44*	31	72	13	21
COc1ccc(N2CCN(c3ccc(C(=O)O)cc3[N+](=O)[O-])CC2)cc1	-13	15	5	89	2	nt
CCc1ccc2[nH]c(=O)c(C3C(C#N)=C(N)Oc4c3ccc3cccnc43)cc2c1 (configuration not stated)	36	41*	25	104	20	12
CCCN1CCN(CCCNC(=O)CCNC(=O)Cn2ccc3ccccc3c2=O)CC1	15	-1	-13	97	9	nt
Cc1nc(Nc2ccccc2)sc1C(=O)c1ccccc1	32	15	27	91	15	nt
COc1ccc(OC)c(C(=O)Cn2cnc3ccccc3c2=O)c1	-5	-11	-31	95	22	nt
SMILES	tim23-1 inh	tim10-1 inh	TIM10 inh	CR mimetic SO	NLRP3 yeast inh	tim10-1 conf
COc1cc2c(cc1OC)CN(c1ccc([N+](=O)[O-])cc1Cl)CC2	37	41*	30	101	20	50*
O=c1c2ccccc2nc(SCc2ccc([N+](=O)[O-])cc2)n1-c1ccccc1	34	40*	26	97	-4	34*
COc1ccc(CNc2cccc3[nH]c(C(F)(F)F)nc23)cc1	40	43*	29	121	21	25
c1ccc(-c2csc3ncnc(-n4cnc5ccccc54)c23)cc1	36	42*	23	112	5	32*
O=C1c2ccccc2C(=O)C1(O)O	-11	-15	1	108	7	nt
O=C(c1ccc(COc2ccccc2Br)cc1)N1CCCCCC1	39	41*	28	115	18	27
Cc1nc2scc(C)n2c(=O)c1S(=O)(=O)Nc1ccc(N2CCOCC2)c(Cl)c1	26	-18	5	97	2	nt
Cc1ccc(N2C(=O)[C@@H]3[C@H](C2=O)[C@H]2C=CC=NN2[C@@H]3C(=O)Nc2ccc(Cl)cc2)cc1	29	25	26	105	6	nt
COc1ccc(/C=C/c2ccc(=O)n(Cc3ccccc3)n2)cc1	22	40*	0	121	13	-1
Cc1csc(NC(=O)c2ccccc2O)n1	-3	-18	-7	85	11	nt
O=C1CC(N2CCN(c3ccccc3Cl)CC2)C(=O)N1c1ccccc1 (configuration not stated)	11	49*	-12	89	17	19
CCn1c(N2CCN(S(=O)(=O)c3ccccc3C(F)(F)F)CC2)nc2ccccc21	35	36	23	109	2	nt
COc1ccc(C(=O)O/N=C(\N)c2ccc(Br)cc2)cc1	31	43*	39	130	35	53*
COc1ccc(CN(Cc2ccccn2)S(=O)(=O)c2ccc(-n3cnnn3)cc2)cc1	3	40*	7	115	-10	9
COc1cccc(/C=C/C(=O)c2ccc(NC3=NCCCS3)cc2)c1	39	43*	38	92	0	37*
S=c1[nH]nc(COc2ccccc2)n1/N=C/c1cccc(Br)c1	21	45*	24	114	17	20
O=C(NCCO)C(=O)NCC1OCCCN1S(=O)(=O)c1ccc2c(c1)OCCO2 (configuration not stated)	11	7	0	107	0	nt
COc1ccc(C)cc1C(=O)CCC(=O)N1CCN(c2ccccc2F)CC1	19	6	-8	nt	6	nt
O=C(NCc1ccco1)c1cc2ccc(O)cc2oc1=O	44	55*	34	87	1	46*
COc1cc(/C=C(\C#N)C(=O)NC2CCCCC2C)ccc1OS(=O)(=O)c1ccc(C)cc1 (configuration not stated)	36	36	34	89	19	nt
CCCN(Cc1ccccc1)C(=S)Nc1cccc(C(F)(F)F)c1	5	47*	25	106	10	31*
